PubChem BioAssay AID818 (SRMLSC, 2007)
About 2,100 (1.5%) of roughly 140,000 compounds were called active.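 How the source made its calls: active means viability at or under a set limit, the compound median less 4 SD (cut at about 6% in these data); inactive means the rest.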 This excerpt belongs to a sample that is enriched for actives.

Experiment: primary screen for suppressors of beta-catenin knockout HCT116 cell growth, colon tumor, human (AID 818);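 further: 0% = Hyamine 1622 control at 20 µM and 100% = untreated cell control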
Conditions: CellTiter-Glo, 60 h, at 10 µM, stronger effect = lower value

Row | SMILES | viability
1 | CN(C)c1ccc(/C=C2\CC3C4CC=C5CC(O)CCC5(C)C4CCC3(C)C2=O)cc1 (stereo not given) | 2.09% (active)
2 | Cc1nn(Cc2ccccc2Cl)c(Cl)c1C(=O)OC(C(=O)NC(N)=O)C(C)C (stereo not given) | 83% (inactive)
3 | Cc1cccc(OP(=O)(Oc2cccc(C)c2)OC(c2ccccc2)C(F)(F)F)c1 (stereo not given) | 66.6% (inactive)
4 | C[N+]1(C)CCOC(O)(c2ccc(-c3ccc(C4(O)C[N+](C)(C)CCO4)cc3)cc2)C1 (stereo not given) | 79.5% (inactive)
5 | Cc1ccc2c(c1)=C/C(=C\c1c(O)[nH]c(=O)[nH]c1=O)C(=O)N=2 | 82.4% (inactive)
